D1 antag: blocks dopamine activation of the human D1 receptor | P21728 | HEK293 TREx D1 cells, calcium flux, dopamine EC80; stronger effect = lower value | activity change, negative = inhibition, % at 10 µM | actives 3.2% (n = 360,000); in the data active = activity change below about -30%
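Compound effects on dopamine-evoked calcium signalling were measured in tetracycline-induced HEK293 Trex D1 cells. Dopamine at EC80 followed a 180 s compound pre-read, and fluorescence was tracked kinetically for 180 s more.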
USP1-UAF1 inh: USP1/UAF1 (human) deubiquitinase inhibition; O94782; recombinant USP1/UAF1, Ub-Rhodamine cleavage fluorescence; Potency, µM (doses to about 57.1 µM), hits mostly inhibitors; actives 0.23% (n = 390,000); active = well fitted inhibition curve with a large enough effect; inconclusive = small, poorly fitted or top-dose-only effect; inactive = no such curve, though single readings can be large or run the other way; note: nearly all actives have a fitted effect of over 60% in size
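In this screen, compounds sit with the deubiquitinase complex (1nM) for 15 min at room temperature before Ub-Rho is added at 150nM final. Fluorescence rise is then followed for 6 reads every 60 seconds.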
D1 potentiator: potentiators of human D1 dopamine receptor. P21728. HEK293 TREx D1 cells, calcium flux, dopamine EC20 potentiation. actives 0.036% (n = 360,000). potentiation, % at 10 µM; in the data active = potentiation above about 30%
D1 agonist: activates the human D1 dopamine receptor | HEK293 T-REx D1 cells, calcium flux, agonist mode | activation, % at 2 µM | actives 1% (n = 360,000) | AID 504660
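Inducible HEK293 T-REx D1 cells, force-coupled to calcium signalling, were plated at 4000 cells/well with tetracycline and held overnight at 30 C. After no-wash calcium dye loading, compound-evoked calcium rise over 180 s flagged agonists.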
TRHR ag: TRH receptor (human) agonism; P34981; TRHR cells, calcium flux fluo-8, FDSS agonist mode; activation, % at 2 µM; actives 0.18% (n = 360,000); AID 493084
Target sequence (P34981 whole entry, looked up): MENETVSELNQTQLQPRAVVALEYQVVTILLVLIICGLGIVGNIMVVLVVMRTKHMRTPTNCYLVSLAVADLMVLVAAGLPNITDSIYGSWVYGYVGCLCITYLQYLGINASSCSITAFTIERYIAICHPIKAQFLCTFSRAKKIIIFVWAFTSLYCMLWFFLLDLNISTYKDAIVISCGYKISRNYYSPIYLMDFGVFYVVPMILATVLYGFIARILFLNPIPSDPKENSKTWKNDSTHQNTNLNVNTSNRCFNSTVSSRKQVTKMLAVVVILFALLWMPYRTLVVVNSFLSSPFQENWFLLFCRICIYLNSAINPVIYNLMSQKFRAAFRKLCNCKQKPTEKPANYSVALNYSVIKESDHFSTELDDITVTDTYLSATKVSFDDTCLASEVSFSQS
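Agonist-mode FDSS calcium read (Ex 480/Em 530, 1 s cycles) in 1536-well TRHR cells with fluo-8 dye, after 10-cycle baseline and 23 nL compound addition; TRH at EC20 (10 nM final) added afterwards for the enhancer phase.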
TRHR enhancer: allosterically enhances the human TRH receptor. P34981. TRHR cells, fluo-8 calcium fluorescence, EC20 TRH enhancement. enhancement, % at 2 µM. actives 0.66% (n = 360,000). AID 493056; in the data active = enhancement above about 30%
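TRHR-expressing cells loaded with fluo-8 calcium dye were read kinetically (ex 480/em 530) during compound addition, then stimulated with an EC20 of TRH (10 nM final). Enhancement of the Gq-mediated intracellular calcium response was scored.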
A number is an active result. Compounds with a hit are over-represented: about 4.4% of the library has one in this group of screens. Cut-off read from the data, not from the text of the source, unless noted: active = activation above about 30%; inactive = the rest.

Results for COc1ccc(C(=O)n2nc(-c3ccco3)nc2NCc2cccs2)cc1 ?
D1 antag: inactive; USP1-UAF1 inh: inactive; D1 potentiator: inactive; D1 agonist: inactive; TRHR ag: inactive; TRHR enhancer: inactive

Results for Cc1nn(C)c(C)c1NC(=O)/C(C#N)=C\N(C)C ?
D1 antag: -54.4; USP1-UAF1 inh: inactive; D1 potentiator: inactive; D1 agonist: inactive; TRHR ag: inactive; TRHR enhancer: inactive

What do the screens show for `COc1ccc(CC(=O)OCC(=O)N2CCN(S(=O)(=O)c3ccc(C)cc3C)CC2)cc1OC`?
D1 antag: inactive; USP1-UAF1 inh: inactive; D1 potentiator: inactive; D1 agonist: inactive; TRHR ag: inactive; TRHR enhancer: inactive

Results for Cc1cc(NC(=O)Cc2c(F)cccc2Cl)no1 ?
D1 antag: -30; USP1-UAF1 inh: inactive; D1 potentiator: inactive; D1 agonist: inactive; TRHR ag: inactive; TRHR enhancer: inactive

What do the screens show for `COc1ccc(/C=C/C(=O)OCC(=O)NCCC2=CCCCC2)cc1`?
D1 antag: -37; USP1-UAF1 inh: inactive; D1 potentiator: inactive; D1 agonist: inactive; TRHR ag: inactive; TRHR enhancer: inactive

What do the screens show for `COc1ccc(-c2nc3sc(CCNC(=O)c4ccco4)c(C)n3n2)cc1`?
USP1-UAF1 inh: inconclusive; D1 potentiator: inactive; D1 agonist: inactive; TRHR ag: inactive; TRHR enhancer: inactive

How did COc1cccc2sc3ccc(NCc4ccc5c(c4)OCO5)cc3c(=O)c12 do in these assays?
D1 antag: inactive; USP1-UAF1 inh: inactive; D1 potentiator: inactive; D1 agonist: 31; TRHR ag: inactive; TRHR enhancer: inactive

Results for Cc1nn(-c2ccccc2)c2c1cc1c(=O)[nH]c(=O)nc-1n2-c1cccc(C(F)(F)F)c1 ?
D1 antag: inactive; USP1-UAF1 inh: inactive; D1 potentiator: inactive; D1 agonist: inactive; TRHR ag: inactive; TRHR enhancer: inactive

Results for CCOC(=O)C1CCN(C(=O)COC(=O)c2cccc(F)c2)CC1 ?
D1 antag: inactive; USP1-UAF1 inh: inactive; D1 potentiator: inactive; D1 agonist: inactive; TRHR ag: inactive; TRHR enhancer: 36

How did O=C1c2cccc(OCc3ccc(F)cc3)c2CCN1Cc1ccccc1 do in these assays?
D1 antag: inactive; USP1-UAF1 inh: inactive; D1 potentiator: inactive; D1 agonist: inactive; TRHR ag: inactive; TRHR enhancer: inactive

What do the screens show for `O=C(COc1ccccc1O)Nc1ccc(Cl)cc1`?
D1 antag: -36; USP1-UAF1 inh: inactive; D1 potentiator: inactive; D1 agonist: inactive; TRHR ag: inactive; TRHR enhancer: inactive

Results for Cc1ccc(-c2noc(-c3ccc(N4CCCC4)c([N+](=O)[O-])c3)n2)cc1 ?
D1 antag: inactive; USP1-UAF1 inh: inactive; D1 potentiator: inactive; D1 agonist: inactive; TRHR ag: inactive; TRHR enhancer: inactive

What do the screens show for `O=C(O)c1cccc(CN2C(=O)c3ccccc3C2=O)c1`?
D1 antag: inactive; USP1-UAF1 inh: inactive; D1 potentiator: inactive; D1 agonist: inactive; TRHR ag: inactive; TRHR enhancer: inactive

Results for CCc1ccc2nc3n[nH]c(N)c3cc2c1 ?
D1 antag: inactive; USP1-UAF1 inh: inactive; D1 potentiator: inactive; D1 agonist: inactive; TRHR ag: inactive; TRHR enhancer: inactive

How did Cc1ccc(OCC(=O)Nc2ccc(S(=O)(=O)Nc3ncccn3)cc2)c(C(C)(C)C)c1 do in these assays?
D1 antag: -31; USP1-UAF1 inh: inactive; D1 potentiator: inactive; D1 agonist: inactive; TRHR ag: inactive; TRHR enhancer: inactive

Results for CCOC(=O)C1=C(C)OC(=Cc2ccccc2)C1=O ?
USP1-UAF1 inh: inactive

Results for Cc1cccc(NC(=O)c2sc3ncnc(N(C)C4CCCCC4)c3c2C)c1C ?
D1 antag: inactive; USP1-UAF1 inh: inactive; D1 potentiator: inactive; D1 agonist: inactive; TRHR ag: inactive; TRHR enhancer: inactive

What do the screens show for `O=C(c1ccc(CS(=O)(=O)c2ccc(Br)cc2)o1)N1CCCCCC1`?
D1 antag: inactive; USP1-UAF1 inh: inactive; D1 agonist: 33.4; TRHR ag: inactive; TRHR enhancer: inactive

What do the screens show for `CCN(CC)c1ccc(NC(=O)c2c(C)nn(-c3ccc(F)cc3)c2-n2cccc2)c(C)c1`?
D1 antag: inactive; USP1-UAF1 inh: inconclusive; D1 potentiator: inactive; D1 agonist: inactive; TRHR ag: inactive; TRHR enhancer: inactive

What do the screens show for `CCOc1ccc(NC(=O)Cn2c(=O)n(CCCCCC(=O)NCc3ccccc3)c(=O)c3sccc32)cc1`?
D1 antag: inactive; USP1-UAF1 inh: inactive; D1 potentiator: inactive; D1 agonist: inactive; TRHR ag: inactive; TRHR enhancer: inactive

What do the screens show for `COc1cccc(-n2cc(C(=O)Oc3ccc(F)cc3)c3ccccc3c2=O)c1`?
D1 antag: inactive; USP1-UAF1 inh: inactive; D1 potentiator: inactive; D1 agonist: inactive; TRHR ag: inactive; TRHR enhancer: inactive

What do the screens show for `COc1ccc(CCNC(=O)C(=O)N2CCCCC2)cc1OC`?
D1 antag: inactive; USP1-UAF1 inh: inactive; D1 potentiator: inactive; D1 agonist: inactive; TRHR ag: inactive; TRHR enhancer: inactive

What do the screens show for `COc1ccc(NC(=O)CCS(=O)(=O)c2cccc3nonc23)cc1`?
D1 antag: inactive; USP1-UAF1 inh: inconclusive; D1 potentiator: inactive; D1 agonist: inactive; TRHR ag: inactive; TRHR enhancer: inactive

How did COc1ccc(F)cc1C(=O)C1CCCN(Cc2c[nH]c3ccccc23)C1 (centres undefined) do in these assays?
D1 antag: -43; USP1-UAF1 inh: inactive; D1 potentiator: inactive; D1 agonist: 47; TRHR ag: inactive; TRHR enhancer: inactive

What do the screens show for `CCOc1ccc(CCNC(=O)CSc2nnnn2-c2ccccc2Cl)cc1OCC`?
D1 antag: inactive; USP1-UAF1 inh: inactive; D1 potentiator: inactive; D1 agonist: inactive; TRHR ag: inactive; TRHR enhancer: inactive

Results for COc1cccc(CNC(=O)Nc2ccc3c(c2)N(C)C(=O)c2ccccc2S3)c1 ?
D1 antag: inactive; USP1-UAF1 inh: inactive; D1 potentiator: inactive; D1 agonist: inactive; TRHR ag: inactive; TRHR enhancer: inactive

How did COc1ccc(C(=O)COC(=O)c2n[nH]c3ccccc23)c(OC)c1 do in these assays?
D1 antag: inactive; USP1-UAF1 inh: inactive; D1 potentiator: inactive; D1 agonist: inactive; TRHR ag: inactive; TRHR enhancer: inactive

How did CCN(Cc1cccs1)C(=O)CN1C(=O)NC(c2ccccc2)(c2ccccc2)C1=O do in these assays?
D1 antag: inactive; USP1-UAF1 inh: inactive; D1 potentiator: inactive; D1 agonist: inactive; TRHR ag: inactive; TRHR enhancer: 35

Results for CN(C)S(=O)(=O)Oc1ccsc1C(=O)Nc1ccc(Cl)c(Cl)c1 ?
D1 antag: -55; USP1-UAF1 inh: inactive; D1 potentiator: inactive; D1 agonist: 36; TRHR ag: inactive; TRHR enhancer: inactive

Results for COc1cc2c3nnc(-c4ccc(F)cc4)c-3cn(Cc3cccc(C)c3)c2cc1OC ?
D1 antag: inactive; USP1-UAF1 inh: 31.6µM; D1 potentiator: inactive; D1 agonist: inactive; TRHR ag: inactive; TRHR enhancer: inactive
